Laboratory results taken from PubChem BioAssay.
Active and inactive are the calls of the source.

Legend:
[1] = compound effects on lung adenocarcinoma cell viability – A549, calcein-AM fluorescence, 48 h, basal, profiling panel (AID 1162); conditions: higher = more signal
[2] = compound effects on differentiated 3T3-L1 adipocyte viability – cell-based, 3T3-L1 adipocytes, calcein-AM fluorescence, 48 h, basal, profiling panel (AID 1163); conditions: 3T3-L1 adipocytes viability, higher = more signal
[3] = compound effects on hepatocellular carcinoma cell viability – HepG2, calcein-AM fluorescence, 48 h, basal, profiling panel (AID 1164); conditions: higher = more signal
[4] = compound effects on multiple myeloma cell viability – MM1S, calcein-AM fluorescence, 48 h, basal, profiling panel (AID 1165); conditions: higher = more signal
[5] = calcein-AM signal in unstimulated myeloma cells – cell-based, calcein-AM fluorescence, 48 h, PK04 Diversity Set, profiling panel (AID 1166); conditions: RPMI8226 myeloma viability, higher = more signal;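 further: cells grown under basal conditions without added stimulus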
[6] = JC-1 mitochondrial signal, unstimulated HepG2 cells – cell-based, JC-1 fluorescence, 24 h, 100 nL compound, profiling panel (AID 1167); conditions: HepG2 mitochondrial potential, higher = more signal
[7] = JC-1 mitochondrial signal, unstimulated adipocytes – cell-based, JC-1 fluorescence, 3T3-L1 adipocytes, 24 h, 100 nL compound, profiling panel (AID 1168); conditions: JC-1 mitochondrial fluorescence, higher = more signal, called active from +8 up or from −8 down
[8] = JC-1 mitochondrial signal, unstimulated myeloma cells – cell-based, JC-1 fluorescence, RPMI8226, 24 h, 100 nL compound, profiling panel (AID 1169); conditions: JC-1 mitochondrial potential fluorescence, higher = more signal
[9] = JC-1 mitochondrial signal, unstimulated MM1S myeloma – cell-based, JC-1 fluorescence, 24 h, 100 nL compound, profiling panel (AID 1170); conditions: MM1S mitochondrial potential, higher = more signal
[10] = resazurin metabolic signal in A549 cells – cell-based, resazurin fluorescence, 24 h, PK04 Diversity Set, profiling panel (AID 1171); conditions: A549 viability, higher = more signal, called active from +8 up or from −8 down
Further: test concentration not given here.

SMILES | z-score [1] | z-score [2] | z-score [3] | z-score [4] | z-score [5] | z-score [6] | z-score [7] | z-score [8] | z-score [9] | z-score [10]
CC(=O)OC[C@H]1O[C@@H](ON=C(C)CCN2CCCCc3nc(C)c(C)cc32)[C@H](OC(C)=O)[C@@H](OC(C)=O)[C@@H]1OC(C)=O | -1.33 | 1.58 | -0.716 | 0.224 | -2.19 | 0.203 | 0.327 (inactive) | -0.832 | -0.411 | -0.101 (inactive)
Cc1cc(C)c(-c2cc([C@H](C)ON=C[C@@H](C)[C@H](OCc3ccccc3)C(C)C)on2)c(C)c1 | 0.66 | -0.0328 | 0.163 | 0.682 | -0.234 | 3.57 | -0.508 (inactive) | -0.149 | -0.143 | -0.0597 (inactive)
CO[C@@H]1C=CCC(=O)N[C@@H](C)C(=O)OC[C@@H](OC)[C@H](C)C=CCC(=O)OC[C@H]1C | 0.234 | 0.374 | 0.0804 | 0.316 | 0.389 | 0.589 | -0.848 (inactive) | 0.674 | 0.704 | 0.474 (inactive)
CO[C@@H]1C=CCC(=O)N[C@@H](C)C(=O)OC[C@@H](NS(=O)(=O)c2ccc(C)cc2)[C@H](C)C=CCC(=O)OC[C@H]1C | -0.533 | 0.37 | 0.495 | -0.0903 | -0.431 | 0.0105 | 0.0826 (inactive) | -0.782 | 0.301 | 0.179 (inactive)
CC(C)=NOC(C)CN1CCCc2nc(C)c(C)cc21 (stereo not given) | 0.755 | -0.588 | 0.272 | -0.237 | 0.0977 | 0.0197 | -0.24 (inactive) | -0.416 | 0.226 | -0.373 (inactive)
O=C1[C@H]2[C@H]3[C@H](O)[C@H](O)CC(=NO[C@@H]4O[C@H](CO)[C@@H](O)[C@H](O)[C@H]4O)[C@H]3CC[C@H]2C(=O)N1C[C@@H]1CCCO1 | 0.676 | -0.568 | 0.184 | 0.7 | 0.269 | 0.607 | 0.572 (inactive) | 0.39 | -1.13 | -0.6 (inactive)
COc1cccc([C@H](O)Cn2cc(-c3ccc(CON=C(C)C)cc3)nn2)c1 | 0.445 | -0.374 | 0.206 | 1.22 | 0.157 | -0.803 | 0.706 (inactive) | -0.0682 | -0.544 | -0.409 (inactive)
CON=C[C@@H](OC)[C@H](C)C=CCC(=O)OC | -0.0933 | -0.105 | 0.262 | 0.253 | 0.205 | -0.34 | -1.2 (inactive) | 0.673 | 0.856 | 0.213 (inactive)
COc1cccc([C@H]2Oc3ccc(OC)cc3C(=NOCC[C@@H]3C=C[C@H](OC(C)=O)[C@@H](COC(C)=O)O3)[C@@H]2O)c1 | -0.34 | -0.542 | -0.744 | 0.445 | -1.19 | -1.28 | -1.16 (inactive) | -0.209 | -1.04 | -0.945 (inactive)
C[C@@H]1CC[C@H]2C(=O)OC(CN3C(=O)c4ccccc4C3=O)CN2[C@H]1c1ccc(Br)cc1 (stereo not given in full) | 0.0752 | -0.0986 | 0.182 | 0.49 | 0.447 | 0.239 | -0.105 (inactive) | -0.911 | 1.67 | 0.705 (inactive)
CON=C(C)CCC(=O)OC[C@H]1O[C@H](C#Cc2ccccc2)C=C[C@@H]1Oc1ccc(C)cc1 | -0.631 | 0.0995 | -3.1 | -2.99 | -3.96 | -0.712 | -0.73 (inactive) | -0.5 | -0.373 | 0.216 (inactive)
COC(=O)[C@H](C)NC(=O)CCC1CC(OC(=O)NCc2cccc3ccccc23)CC2(CCCC(COC(=O)NCCC(C)C)O2)O1 (stereo not given in full) | 0.505 | -0.0667 | -1.75 | -3.38 | -3.49 | -0.653 | 0.112 (inactive) | -0.51 | -1.82 | 0.236 (inactive)
CC(C)[C@@H](OCc1ccccc1)[C@H](C)C=NO[C@H](C)c1cn([C@@H]2COC[C@H]2O)nn1 | 0.569 | -0.478 | -0.0131 | 0.0238 | -0.0081 | -0.479 | -0.98 (inactive) | 0.608 | -0.601 | -0.516 (inactive)
CCN1C(=O)[C@H]2[C@H]3[C@H](O)[C@H](O)CC(=NO[C@H](C)c4cn([C@@H]5COC[C@H]5O)nn4)[C@@H]3CC[C@H]2C1=O | 0.165 | -0.736 | -0.127 | -0.0272 | 0.215 | -0.407 | -1.37 (inactive) | 0.125 | -0.11 | -0.232 (inactive)
O=C(NCCC[N+]1=CC=NC1c1ccccc1)N1CCCc2nc(-c3ccc(Br)cc3)ccc21 (stereo not given) | 0.478 | -1.13 | -0.598 | -2.52 | -0.77 | 1.13 | -0.141 (inactive) | 0.184 | -0.404 | 0.811 (inactive)
COc1ccc(COC(=O)NN=C2C[C@@H](O)[C@@H](O)[C@@H]3[C@@H]4C(=O)N(C5CCCCC5)C(=O)[C@@H]4CC[C@@H]23)cc1 | 0.0391 | 1.11 | 0.494 | 0.419 | 0.3 | -0.0284 | -0.297 (inactive) | -0.375 | -0.269 | -0.533 (inactive)
COCC#Cc1ccc([C@@H]2N[C@H](C(=O)O)CC[C@H]2C)cc1 | 0.681 | -0.269 | 0.654 | 0.391 | 1.14 | 0.816 | 0.727 (inactive) | -0.859 | 0.839 | -0.488 (inactive)
CCOC(=O)[C@H](CC(C)C)NC(=O)CCC1CC(OC(=O)NCCc2ccc(F)cc2)CC2(CCCC(COC(=O)NCc3cccc(C(F)(F)F)c3)O2)O1 (stereo not given in full) | -0.366 | -0.289 | -0.581 | -3.37 | 0.277 | -0.471 | -0.512 (inactive) | 0.652 | -0.0831 | -0.209 (inactive)
O=C1[C@H]2[C@H]3[C@H](O)[C@H](O)CC(=NO[C@@H]4O[C@H](CO)[C@@H](O)[C@H](O)[C@H]4O)[C@@H]3CC[C@H]2C(=O)N1C[C@@H]1CCCO1 | -0.863 | -0.0334 | -0.618 | -0.0584 | -2.03 | -0.42 | -0.0322 (inactive) | 0.0485 | -1.16 | 0.226 (inactive)
O=C1C[C@H](c2ccccc2)[C@H](c2ccc(Br)cc2)O1 | 1.43 | 0.172 | -0.0656 | 0.342 | 1.08 | 1.19 | 0.268 (inactive) | 0.563 | 0.891 | -0.317 (inactive)
CC=CC1=C(CO)[C@H](O)[C@H]2O[C@H]2[C@@H]1O | -0.37 | 0.309 | 0.366 | -0.948 | -0.671 | -0.206 | 0.00909 (inactive) | -0.225 | -0.244 | -0.337 (inactive)
CCN1C(=O)[C@H]2[C@H]3[C@H](O)[C@H](O)CC(=NOCC(C)C)[C@H]3CC[C@H]2C1=O | -0.124 | -0.574 | -0.391 | 0.199 | 0.286 | -0.584 | -0.977 (inactive) | 0.0664 | -0.86 | -0.348 (inactive)
O=C1[C@H]2[C@H]3[C@H](O)[C@H](O)CC(=NO[C@@H]4O[C@H](CO)[C@@H](O)[C@H](O)[C@H]4O)[C@@H]3CC[C@H]2C(=O)N1C1CCCCC1 | 0.646 | -0.235 | 0.521 | 0.547 | 0.776 | 1.09 | -0.229 (inactive) | 0.169 | -1.25 | -0.934 (inactive)
CCOC(=O)CCN1C(=O)[C@H]2[C@H]3[C@H](O)[C@H](O)CC(=NOCC=C(C)CCC=C(C)C)[C@H]3CC[C@H]2C1=O | 0.844 | -1.23 | 0.536 | 0.345 | 0.15 | 0.572 | 0.408 (inactive) | 0.523 | -1.44 | -1.1 (inactive)
C=CC[C@@H]1C=C[C@H](ON=C(C)CCN2CCCCc3nc(C)c(C)cc32)[C@@H](CO)O1 | 0.275 | -0.7 | -0.389 | 0.475 | -0.332 | -0.874 | -1.84 (inactive) | -0.174 | -0.514 | -0.421 (inactive)
CON=C(C)CCN1CCc2nc(-c3ccccc3)c(-c3ccccc3)cc2C1 | -0.119 | 0.728 | 0.0133 | -2.98 | -1.5 | 1.03 | -0.144 (inactive) | -0.0566 | 0.446 | 1.73 (inactive)
COc1ccc(O[C@H]2C=C[C@@H](c3ccccc3)O[C@@H]2CON=C2c3cc(OC)ccc3O[C@H](c3cccc(OC)c3)[C@H]2O)cc1 | 0.344 | -1.17 | 0.189 | -0.0952 | -1.04 | 0.422 | -2.37 (inactive) | -0.326 | -0.0381 | -0.142 (inactive)
CO[C@H]1COC(=O)[C@H](C)COC(=O)[C@H](C)NC(=O)CC=C[C@H]1C | -0.0718 | 0.996 | -0.248 | 0.0627 | 0.286 | 0.708 | 0.475 (inactive) | -0.218 | 1.3 | 0.724 (inactive)
